What all share (test): NCI-60 one-dose screen, 48 h (100 = growth as untreated, 0 = no growth, -100 = all killed)
One experiment relates to SK-MEL-2 melanoma. Particulars: 10 µM unless noted.
A further experiment relates to EKVX NSCLC. Particulars: 10 µM unless noted.
The test system of another experiment is SN12C renal. The conditions noted are these: 10 µM unless noted.
For another experiment, the system named is UO-31 renal. The conditions noted are these: 10 µM unless noted.
The subject of the next experiment is TK-10 renal. Particulars: 10 µM unless noted.
The subject of a further experiment is ACHN renal. The conditions noted are these: 10 µM unless noted.
The next experiment concerns CAKI-1 renal. Particulars: 10 µM unless noted.
A further experiment deals with A498 renal. Particulars: 10 µM unless noted.
A further experiment has as its system CCRF-CEM leukemia. The conditions noted are these: 10 µM unless noted.
The test system of the next experiment is MOLT-4 leukemia. Particulars: 10 µM unless noted.
For a further experiment, the system named is SR leukemia. Particulars: 10 µM unless noted.
The next experiment has as its system RPMI-8226 leukemia. The conditions noted are these: 10 µM unless noted.
For a further experiment, the system named is OVCAR-8 ovarian. The conditions noted are these: 10 µM unless noted.
For the next experiment, the system named is OVCAR-4 ovarian. Particulars: 10 µM unless noted.
In another experiment the test system is SK-OV-3 ovarian. Particulars: 10 µM unless noted.
For a further experiment, the system named is OVCAR-3 ovarian. The conditions noted are these: 10 µM unless noted.
The test system of a further experiment is HS 578T breast. The conditions noted are these: 10 µM.
A further experiment deals with NCI/ADR-RES ovarian. Particulars: 10 µM unless noted.
The subject of the next experiment is OVCAR-5 ovarian. Particulars: 10 µM unless noted.
In another experiment the test system is IGROV1 ovarian. Particulars: 10 µM unless noted.

Compounds without any hit were thinned out: in the full panel of roughly 83,000, 20% have a hit.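 In brief: 96-well plates, 48 h treatment, single concentration, percent growth endpoint.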 A number with no mark means an inactive call. The source made the active and inactive calls. How the source made its calls: active means growth percent below 10; inactive means the rest.

Consider `CCN(CC)c1ccc2nc3c4ccccc4c(=O)cc-3n(-c3ccccc3)c2c1`, for which the growth is -37.2% (active) with SK-MEL-2 melanoma; -4.16% (active) in the experiment with EKVX NSCLC; 13.2% in the experiment with SN12C renal; -26.2% (active) in the experiment on UO-31 renal; 13.6% in the experiment on TK-10 renal; -1% (active) with ACHN renal. Also, the growth is -17.8% (active) in the experiment with CAKI-1 renal; 17.6% with A498 renal; 15.7% in the experiment with CCRF-CEM leukemia; 2.41% (active) in the experiment on MOLT-4 leukemia; -5.63% (active) in the experiment on SR leukemia; 6.27% (active) in the experiment on RPMI-8226 leukemia. Further, the growth in the experiment with OVCAR-8 ovarian is 7.52% (active); in the experiment on OVCAR-4 ovarian, 6.28% (active); in the experiment with SK-OV-3 ovarian, 3.71% (active); with OVCAR-3 ovarian, -52.6% (active); in the experiment with HS 578T breast it was -17.8% (active); in the experiment with NCI/ADR-RES ovarian it was -7.19% (active).
Take `O=C1C=CC(=O)N1CO`: the growth in the experiment with SK-MEL-2 melanoma is 123%; with EKVX NSCLC it was 138%; in the experiment on SN12C renal it was 99%; in the experiment on UO-31 renal, 89.1%; in the experiment on TK-10 renal, 114%; with ACHN renal, 108%. In addition, the growth with CAKI-1 renal was 117%; in the experiment with A498 renal, 113%; in the experiment with CCRF-CEM leukemia, 101%; in the experiment with MOLT-4 leukemia it was -32.2% (active); in the experiment with RPMI-8226 leukemia, 112%; in the experiment with OVCAR-8 ovarian, 110%. Also, the growth is 101% in the experiment with OVCAR-5 ovarian; 130% with OVCAR-4 ovarian; 116% in the experiment with SK-OV-3 ovarian; 109% with IGROV1 ovarian; 113% with OVCAR-3 ovarian; 108% in the experiment with HS 578T breast. Also, in the experiment with NCI/ADR-RES ovarian, the growth is 129%.
`CCOC(=O)c1ccc(NCCC(=O)O)cc1`: the growth is 96.7% in the experiment on SK-MEL-2 melanoma; 122% in the experiment with EKVX NSCLC; 108% in the experiment with SN12C renal; 83.1% in the experiment on UO-31 renal; 101% with TK-10 renal; 103% in the experiment on ACHN renal. For the same molecule, the growth was 109% with CAKI-1 renal; 113% in the experiment with A498 renal; 97.6% in the experiment with CCRF-CEM leukemia; 87.2% in the experiment on MOLT-4 leukemia; 103% in the experiment on SR leukemia; 115% with RPMI-8226 leukemia. Further, the growth with OVCAR-8 ovarian is 104%; in the experiment on IGROV1 ovarian, 112%; in the experiment with OVCAR-3 ovarian, 138%; in the experiment with HS 578T breast, 104%; in the experiment on NCI/ADR-RES ovarian, 113%.
In the case of `CCCCNCCC(O)c1cc2ccc(C(F)(F)F)cc2c2cc(C(F)(F)F)ccc12` (stereo not given), the growth is -70.1% (active) in the experiment on SK-MEL-2 melanoma; -54% (active) with EKVX NSCLC; -75.2% (active) in the experiment with SN12C renal; -88.8% (active) with UO-31 renal; -91.8% (active) in the experiment with TK-10 renal; -82.8% (active) with ACHN renal. Moreover, the growth is -74.7% (active) in the experiment on CAKI-1 renal; -6.76% (active) in the experiment on A498 renal; -45.5% (active) in the experiment with CCRF-CEM leukemia; -58.8% (active) with MOLT-4 leukemia; -70.2% (active) with SR leukemia; -42.8% (active) with RPMI-8226 leukemia. The growth with OVCAR-8 ovarian was -77.3% (active); with SK-OV-3 ovarian, -34% (active); in the experiment on IGROV1 ovarian it was -60.9% (active); in the experiment on OVCAR-3 ovarian it was -84.8% (active); in the experiment with HS 578T breast it was -55.2% (active); in the experiment on NCI/ADR-RES ovarian, -74.5% (active).
`CC(C)=CCC[C@H](C)c1ccc(C)c2c1OCN(CCO)C2`: the growth was 99.2% with SK-MEL-2 melanoma; 97.2% with EKVX NSCLC; 79.6% in the experiment on SN12C renal; 42.4% in the experiment on UO-31 renal; 88.4% with TK-10 renal; 90.1% with ACHN renal. In addition, the growth in the experiment with CAKI-1 renal was 91.6%; in the experiment on A498 renal, 47.2%; in the experiment with CCRF-CEM leukemia, 87.5%; in the experiment on MOLT-4 leukemia, 101%; in the experiment with RPMI-8226 leukemia it was 83.2%; in the experiment on OVCAR-8 ovarian, 86.3%. Moreover, the growth with OVCAR-5 ovarian was 83.7%; in the experiment on OVCAR-4 ovarian it was 79%; in the experiment on SK-OV-3 ovarian, 105%; in the experiment with IGROV1 ovarian, 66.7%; in the experiment with OVCAR-3 ovarian, 86.1%; in the experiment with HS 578T breast it was 75.6%. The growth with NCI/ADR-RES ovarian is 73.5%.
As to `COc1cc(NCCCCC(C)N)c2nccc(C)c2c1` (stereo not given), the growth is 105% in the experiment with SK-MEL-2 melanoma; 78.3% in the experiment with EKVX NSCLC; 87.1% in the experiment with SN12C renal; 38.2% in the experiment on UO-31 renal; 99.1% in the experiment with TK-10 renal; 94% with ACHN renal. Moreover, the growth was 94.8% in the experiment with CAKI-1 renal; 68.6% in the experiment with A498 renal; 99.7% with CCRF-CEM leukemia; 81.7% in the experiment with MOLT-4 leukemia; 98.7% in the experiment on SR leukemia; 75.2% in the experiment with RPMI-8226 leukemia. Moreover, the growth in the experiment with OVCAR-8 ovarian was 97%; in the experiment with OVCAR-5 ovarian it was 81.6%; in the experiment with SK-OV-3 ovarian, 93.3%; with OVCAR-3 ovarian, 73.5%; in the experiment on HS 578T breast, 80.2%; in the experiment with NCI/ADR-RES ovarian, 100%.
For `COc1ccc(C(=O)C(CN(C)C)c2ccccc2)cc1` (stereo not given), the growth in the experiment on SK-MEL-2 melanoma was 14.6%; in the experiment on EKVX NSCLC, 28.1%; in the experiment with SN12C renal it was 31.4%; with UO-31 renal, -18.7% (active); with TK-10 renal, 29.5%; with ACHN renal, -71.4% (active). Besides, the growth in the experiment on CAKI-1 renal is -46.7% (active); in the experiment on A498 renal, 60.2%; in the experiment with CCRF-CEM leukemia, 12.6%; in the experiment on MOLT-4 leukemia it was 21.7%; with RPMI-8226 leukemia, 9.15% (active); in the experiment with OVCAR-8 ovarian it was 17%. The growth in the experiment on OVCAR-5 ovarian was 44.3%; in the experiment on OVCAR-4 ovarian it was 33.4%; in the experiment on SK-OV-3 ovarian, 110%; in the experiment on IGROV1 ovarian, 1.31% (active); with OVCAR-3 ovarian it was 0.0357% (active); in the experiment with HS 578T breast it was -13.8% (active). Besides, in the experiment on NCI/ADR-RES ovarian, the growth was 9.35% (active).
Turning to `COc1cc(/C=C2\C(=O)Nc3ccc(N(C)C)cc32)cc(OC)c1OC`, the growth in the experiment on SK-MEL-2 melanoma was 61.2%; in the experiment with EKVX NSCLC, 34.4%; in the experiment with SN12C renal it was 25.2%; in the experiment with UO-31 renal, 35.2%; in the experiment with TK-10 renal, 42.3%; with ACHN renal it was 41.6%. Besides, the growth in the experiment with CAKI-1 renal was 22.2%; in the experiment on A498 renal, -18.2% (active); in the experiment on CCRF-CEM leukemia, 21.9%; in the experiment on MOLT-4 leukemia, 36.2%; in the experiment on SR leukemia it was 19.1%; with RPMI-8226 leukemia, 14.3%. Moreover, the growth is 71.1% with OVCAR-5 ovarian; 42.1% in the experiment with OVCAR-4 ovarian; 45.5% in the experiment with SK-OV-3 ovarian; 16.6% in the experiment on IGROV1 ovarian; -18.2% (active) in the experiment with HS 578T breast; 0.228% (active) with NCI/ADR-RES ovarian.
Regarding `CCCCC(CCc1ccccn1)C(=O)c1ccccc1` (stereo not given), the growth with SK-MEL-2 melanoma is 116%; in the experiment on EKVX NSCLC, 102%; with SN12C renal it was 122%; in the experiment on UO-31 renal, 79.7%; with TK-10 renal it was 127%; with ACHN renal, 116%. In addition, the growth with CAKI-1 renal was 99.5%; in the experiment with A498 renal, 105%; in the experiment with CCRF-CEM leukemia, 98.3%; in the experiment on MOLT-4 leukemia, 112%; in the experiment on RPMI-8226 leukemia, 106%; in the experiment on OVCAR-8 ovarian it was 112%. Besides, the growth in the experiment on OVCAR-5 ovarian was 109%; in the experiment with OVCAR-4 ovarian, 110%; with SK-OV-3 ovarian, 110%; in the experiment with IGROV1 ovarian, 101%; in the experiment on OVCAR-3 ovarian, 116%; in the experiment on HS 578T breast it was 112%. Moreover, the growth in the experiment on NCI/ADR-RES ovarian was 104%.
